Results from PubChem BioAssay AID1159580 (chemical genetic matrix, 2015).
In all, about 5,500 compounds went through this assay and about 2,000 (36%) were called active. Roughly 18% stayed inconclusive and do not appear here. No stated cut-off is given here; in the data, active means normalized growth mostly below about 0.91 (no sharp cut-off); inconclusive means no clear call, values can overlap the other calls; inactive means mostly above about 0.92. This is one part of the list.

Assay: chemical genetic growth profiling, strain panel (AID 1159580);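 further: tested at 20 µM; growth read once vehicle control cultures reached saturation at 30 °C; 1 = growth at the plate median or of vehicle wells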
Details: growth OD

Measured: normalized growth

CC(C)=CCc1c(O)cc(C)oc1=O
inactive: S. cerevisiae deletion strains, locus YBR021W, strain FUR4, stronger effect = lower value 1.01 | S. cerevisiae deletion strains, locus YBR229C, strain ROT2, stronger effect = lower value 0.99 | S. cerevisiae deletion strains, locus YCL029C, strain bik1, stronger effect = lower value 0.97 | S. cerevisiae deletion strains, locus YDL035C, strain GPR1, stronger effect = lower value 1.11 | S. cerevisiae deletion strains, locus YDL074C, strain BRE1, stronger effect = lower value 1.12 | S. cerevisiae deletion strains, locus YDL101C, strain DUN1, stronger effect = lower value 0.998 | S. cerevisiae deletion strains, locus YDL185W, strain tfp1, stronger effect = lower value 0.961 | S. cerevisiae deletion strains, locus YDL192W, strain arf1, stronger effect = lower value 1.01 | S. cerevisiae deletion strains, locus YDR101C, strain arx1, stronger effect = lower value 1.01 | S. cerevisiae deletion strains, locus YDR150W, strain NUM1, stronger effect = lower value 1.01 | S. cerevisiae deletion strains, locus YDR162C, strain NBP2, stronger effect = lower value 1.03 | S. cerevisiae deletion strains, locus YDR318W, strain mcm21, stronger effect = lower value 0.986 | S. cerevisiae deletion strains, locus YDR388W, stronger effect = lower value 0.994 | S. cerevisiae deletion strains, locus YDR502C, strain sam2, stronger effect = lower value 0.995 | S. cerevisiae deletion strains, locus YEL061C, strain CIN8, stronger effect = lower value 1.03 | S. cerevisiae deletion strains, locus YER110C, stronger effect = lower value 0.982 | S. cerevisiae deletion strains, locus YER155C, strain BEM2, stronger effect = lower value 0.963 | S. cerevisiae deletion strains, locus YER167W, strain BCK2, stronger effect = lower value 0.991 | S. cerevisiae deletion strains, locus YGL078C, strain dbp3, stronger effect = lower value 0.981 | S. cerevisiae deletion strains, locus YGL086W, strain mad1, stronger effect = lower value 1.01 | S. cerevisiae deletion strains, locus YGL248W, strain PDE1, stronger effect = lower value 1.03 | S. cerevisiae deletion strains, locus YGR135W, strain pre9, stronger effect = lower value 1 | S. cerevisiae deletion strains, locus YGR252W, strain gcn5, stronger effect = lower value 1.03 | S. cerevisiae deletion strains, locus YHR079C, strain IRE1 (second series), stronger effect = lower value 0.962 | S. cerevisiae deletion strains, locus YHR094C, strain hxt1, stronger effect = lower value 0.978 | S. cerevisiae deletion strains, locus YHR129C, strain ARP1, stronger effect = lower value 1.02 | S. cerevisiae deletion strains, locus YHR200W, strain rpn10, stronger effect = lower value 0.975 | S. cerevisiae deletion strains, locus YIL066C, strain RNR3, stronger effect = lower value 1 | S. cerevisiae deletion strains, locus YIL073C, strain SPO22, stronger effect = lower value 1.08 | S. cerevisiae deletion strains, locus YIL125W, strain kgd1, stronger effect = lower value 0.981 | S. cerevisiae deletion strains, locus YIR030C, strain dcg1, stronger effect = lower value 0.991 | S. cerevisiae deletion strains, locus YJL095W, strain BCK1, stronger effect = lower value 1.04 | S. cerevisiae deletion strains, locus YJL134W, strain LCB3, stronger effect = lower value 0.988 | S. cerevisiae deletion strains, locus YJL168C, strain set2, stronger effect = lower value 0.967 | S. cerevisiae deletion strains, locus YJL187C, strain SWE1 (second series), stronger effect = lower value 1 | S. cerevisiae deletion strains, locus YJR043C, strain POL32, stronger effect = lower value 1.08 | S. cerevisiae deletion strains, locus YKL009W, strain mrt4, stronger effect = lower value 1.01 | S. cerevisiae deletion strains, locus YKL068W, stronger effect = lower value 0.98 | S. cerevisiae deletion strains, locus YKL085W, strain MDH1 (second series), stronger effect = lower value 0.972 | S. cerevisiae deletion strains, locus YKL085W, strain MDH1, stronger effect = lower value 0.972 | S. cerevisiae deletion strains, locus YKL190W, strain CNB1, stronger effect = lower value 1.02 | S. cerevisiae deletion strains, locus YKR001C, strain vps1, stronger effect = lower value 1.03 | S. cerevisiae deletion strains, locus YLR039C, strain RIC1, stronger effect = lower value 1.21 | S. cerevisiae deletion strains, locus YLR058C, strain SHM2, stronger effect = lower value 1.01 | S. cerevisiae deletion strains, locus YLR102C, strain apc9, stronger effect = lower value 0.953 | S. cerevisiae deletion strains, locus YLR262C, strain YPT6, stronger effect = lower value 1.19 | S. cerevisiae deletion strains, locus YLR268W, strain sec22, stronger effect = lower value 0.999 | S. cerevisiae deletion strains, locus YLR330W, strain CHS5, stronger effect = lower value 1.01 | S. cerevisiae deletion strains, locus YLR371W, strain rom2, stronger effect = lower value 0.983 | S. cerevisiae deletion strains, locus YLR418C, strain cdc73, stronger effect = lower value 0.987 | S. cerevisiae deletion strains, locus YML016C, strain PPZ1, stronger effect = lower value 0.982 | S. cerevisiae deletion strains, locus YML032C, strain rad52, stronger effect = lower value 0.994 | S. cerevisiae deletion strains, locus YML124C, strain tub3, stronger effect = lower value 0.973 | S. cerevisiae deletion strains, locus YMR078C, strain ctf18, stronger effect = lower value 0.98 | S. cerevisiae deletion strains, locus YMR223W, strain ubp8, stronger effect = lower value 0.99 | S. cerevisiae deletion strains, locus YMR307W, strain GAS1, stronger effect = lower value 1.13 | S. cerevisiae deletion strains, locus YNL067W, strain RPL9B, stronger effect = lower value 1.02 | S. cerevisiae deletion strains, locus YNL128W, strain TEP1, stronger effect = lower value 1.01 | S. cerevisiae deletion strains, locus YNL233W, strain BNI4, stronger effect = lower value 1.05 | S. cerevisiae deletion strains, locus YNL250W, strain rad50, stronger effect = lower value 0.94 | S. cerevisiae deletion strains, locus YNL271C, strain bni1, stronger effect = lower value 0.986 | S. cerevisiae deletion strains, locus YNL298W, strain CLA4, stronger effect = lower value 0.981 | S. cerevisiae deletion strains, locus YNL307C, strain MCK1, stronger effect = lower value 1 | S. cerevisiae deletion strains, locus YNL322C, strain KRE1, stronger effect = lower value 0.995 | S. cerevisiae deletion strains, locus YNR052C, strain pop2, stronger effect = lower value 0.99 | S. cerevisiae deletion strains, locus YOL006C, strain TOP1, stronger effect = lower value 1.26 | S. cerevisiae deletion strains, locus YOL012C, strain htz1 0.881 | S. cerevisiae deletion strains, locus YOL147C, strain pex11, stronger effect = lower value 0.973 | S. cerevisiae deletion strains, locus YOR061W, strain CKA2, stronger effect = lower value 0.991 | S. cerevisiae deletion strains, locus YOR069W, strain VPS5, stronger effect = lower value 0.989 | S. cerevisiae deletion strains, locus YOR136W, strain idh2, stronger effect = lower value 0.972 | S. cerevisiae deletion strains, locus YOR144C, strain elg1, stronger effect = lower value 0.964 | S. cerevisiae deletion strains, locus YOR184W, strain ser1, stronger effect = lower value 1.07 | S. cerevisiae deletion strains, locus YOR316C, strain cot1, stronger effect = lower value 0.971 | S. cerevisiae deletion strains, locus YPL055C, strain LGE1, stronger effect = lower value 1.1 | S. cerevisiae deletion strains, locus YPL241C, strain CIN2, stronger effect = lower value 0.997 | S. cerevisiae deletion strains, locus YPR119W, strain clb2, stronger effect = lower value 0.963 | S. cerevisiae deletion strains, locus YPR141C, strain kar3, stronger effect = lower value 0.954 | S. cerevisiae deletion strains, locus YPR163C, strain tif3, stronger effect = lower value 0.995 | S. cerevisiae deletion strains, locus YPR167C, strain met16, stronger effect = lower value 0.995 | S. cerevisiae deletion strains, strain wtn01, stronger effect = lower value 1.01 | S. cerevisiae strains, strain wild type, stronger effect = lower value 1.04
